The nature of assay [1]: P-glycoprotein substrates identified in KB-8-5-11 adenocarcinoma cell line, qHTS therapeutic library screen (AID 1346987). Also: nearly all actives have a fitted effect of over 65% in size. Also: potency is read from the fitted curve at half-maximal effect. The method, boiled down:
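Luminescence from CellTiter-Glo, read 5 min after addition, quantified survival of KB-8-5-11 (P-gp-overexpressing) cells exposed to compounds for 72 h. AC50 was derived from concentration-response curves.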

Assay [2] concerns the target Atrial natriuretic peptide receptor 2 (Homo sapiens) (UniProt P20594). Put plainly: Natriuretic polypeptide receptor (hNpr2) antagonism - Pilot subtype selectivity assay (AID 1347050; calls by dose curve; also: potency is read from the fitted curve at half-maximal effect). The method, boiled down:
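Read-out: GloSensor luminescence (CCD imager), baseline vs post-stimulation. HEK293 cells expressing hNpr2; compounds pre-incubated 30-50 min at ambient temperature; hNppC 1 nM final, 20 min.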

For assay [3], the target named is T1, Tyrosine-protein phosphatase non-receptor type substrate 1 (Homo sapiens) + Leukocyte surface antigen CD47 (Homo sapiens) (UniProt P78324+Q08722). Put plainly: CD47-SIRPalpha protein protein interaction - LANCE assay qHTS validation (AID 1347057; active = well fitted curve in the direction sought with a large enough effect in the signal ratio, with a control signal flat, not every such curve was filed as active; the % refers to the signal ratio; also: series mostly up to about 38 µM). The method, boiled down:
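Inhibition of soluble CD47/SIRPalpha ectodomain association by titrated compounds, measured as 665/615 nm time-resolved FRET ratio after sequential 30 min room-temperature incubations.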

Assay [4] has as its target T1, Tyrosine-protein phosphatase non-receptor type substrate 1 (Homo sapiens) + Leukocyte surface antigen CD47 (Homo sapiens). Put plainly: CD47-SIRPalpha protein protein interaction - HTRF assay qHTS validation (AID 1347058; active = well fitted curve in the direction sought with a large enough effect in the signal ratio, not every such curve was filed as active; the % refers to the signal ratio; also: series mostly up to about 38 µM). The method, boiled down:
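Soluble extracellular domains (6His-CD47, Avi-tag-biotinylated SIRPalpha) in PBS pH 7.4 with 0.05% IGEPAL CA-630. Compounds were preincubated 30 min at RT with CD47 and anti-His-Eu, then SIRPalpha and SAV-XL665 were added. TR-FRET 665/615 ratio.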

The target is the same in assay [5]. Nature of the assay: CD47-SIRPalpha protein protein interaction - Alpha assay qHTS validation (AID 1347059).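 Also: bead proximity luminescence from CD47 binding SIRPalpha after compound preincubation with SIRPalpha.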 The essentials: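 In PBS (pH 7.4) with 0.05% IGEPAL CA-630, compound is preincubated with biotin-Avi-SIRPalpha ectodomain before His-CD47 ectodomain and affinity beads are added. Light-protected room-temperature incubations; AlphaScreen readout.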
Assay [6] addresses Parathyroid hormone/parathyroid hormone-related peptide receptor (Homo sapiens) (UniProt Q03431). Nature of the assay: qHTS for PTHR1 Agonists: Optimization Screen against the NCGC LOPAC library (AID 1347079).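 Also: GloSensor cAMP luminescence in HEK-293 GP2 cells expressing human PTHR1 with IBMX.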 The essentials:
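HEK-293 GP2 cells, PTHR1 + GloSensor cAMP; 3000 cells/well, o/n. Luciferin + IBMX 0.5mM each (stock), 1 hr 37C. Cpd titration, 1 hr 37C. Lum after 15 min RT. Ctrl M-PTH(1-15) top 10uM.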

Assay [7] is described as follows: qHTS for Inhibitors of the Functional Ribonucleoprotein Complex (vRNP) of Lassa (LASV) Arenavirus: LASV Primary Screen - GLuc reporter signal (AID 1347082; calls by dose curve; tested in HEK293 reporter line; also: nearly all actives have a fitted effect of over 60% in size; also: potency is read from the fitted curve at half-maximal effect).
Assay [8] is described as follows: qHTS of pediatric cancer cell lines to identify multiple opportunities for drug repurposing: Primary screen for TC32 cells (AID 1347089). Also: nearly all actives have a fitted effect of over 60% in size. Also: potency is read from the fitted curve at half-maximal effect. The essentials: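 qHTS, TC32, 48 h drug treatment, CellTiter-Glo luminescence as a proxy for metabolically active cells; primary top concentration 46 µM (MIPE 11-pt, NPC 8-pt); confirmatory 11-pt.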
Assay [9] is described as follows: qHTS of pediatric cancer cell lines to identify multiple opportunities for drug repurposing: Primary screen for DAOY cells (AID 1347090). Also: nearly all actives have a fitted effect of over 55% in size. Also: potency is read from the fitted curve at half-maximal effect. The essentials: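 Eight- or eleven-point concentration series, 48 h treatment at 37 degrees C in growth media; readout CellTiter-Glo luminescence. Potency and efficacy were taken from the concentration-response curves.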
Assay [10] can be described thus: NS1 protein of Zika virus - qHTS assay to identify small molecule inhibitors in human HEK 293 cells (AID 1347053). Also: nearly all actives have a fitted effect of over 55% in size. Also: potency is read from the fitted curve at half-maximal effect. The essentials: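 Readout was TR-FRET using paired anti-NS1 antibodies after 24 h infection of HEK 293 cells with ZIKV MR766 (MOI = 0.5). Compound preceded virus by 1 h; reduced signal reflects lower NS1 expression.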
Assay [11] can be described thus: qHTS for Inhibitors of the Functional Ribonucleoprotein Complex (vRNP) of Lassa (LASV) Arenavirus: Viability assay - alamar blue signal for LASV Primary Screen (AID 1347083; calls by dose curve; tested in HEK293 reporter line; also: nearly all actives have a fitted effect of over 80% in size; also: potency is read from the fitted curve at half-maximal effect).
The nature of assay [12]: qHTS for Inhibitors of the Functional Ribonucleoprotein Complex (vRNP) of Lymphocytic Choriomeningitis Arenaviruses (LCMV): Viability assay - alamar blue signal for LCMV Primary Screen (AID 1347085; calls by dose curve; tested in HEK293 reporter line; also: nearly all actives have a fitted effect of over 80% in size; also: potency is read from the fitted curve at half-maximal effect).
Assay [13] has as its target Nucleoprotein (Lymphocytic choriomeningitis virus (strain Armstrong)) (UniProt P09992). Nature of the assay: qHTS for Inhibitors of the Functional Ribonucleoprotein Complex (vRNP) of Lymphocytic Choriomeningitis Arenaviruses (LCMV): LCMV Primary Screen - GLuc reporter signal (AID 1347086; calls by dose curve; also: nearly all actives have a fitted effect of over 70% in size; also: potency is read from the fitted curve at half-maximal effect).
Assay [14] is described as follows: Natriuretic polypeptide receptor (hNpr1) antagonism - Pilot counterscreen GloSensor control cell line (AID 1347045; calls by dose curve; also: potency is read from the fitted curve at half-maximal effect). The method, boiled down:
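Cells were first seeded and incubated overnight at 37C, then loaded with 2% GloSensor substrate for 2 h. Compounds were added for 30 min at room temperature, followed by a baseline read, 50 uM SNP and a final read after 20 min.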

Where “and” joins values, the source holds several entries; their conditions need not be identical. Equal values may be shown once. Inconclusive results are not listed. Where a structure was tested more than once in an assay, its records may differ in their call. Calls of active or inactive are those of the source. Unless noted, calls follow the shape of the dose curve; as a rule, active = well fitted curve in the direction sought with a large enough effect; inconclusive = small, poorly fitted or top-dose-only effect, or another doubt; inactive = no such curve, though single readings can be large; an effect the other way counts as inactive or inconclusive.

Sequence of Nucleoprotein (Lymphocytic choriomeningitis virus (strain Armstrong)) (P09992 whole entry, looked up): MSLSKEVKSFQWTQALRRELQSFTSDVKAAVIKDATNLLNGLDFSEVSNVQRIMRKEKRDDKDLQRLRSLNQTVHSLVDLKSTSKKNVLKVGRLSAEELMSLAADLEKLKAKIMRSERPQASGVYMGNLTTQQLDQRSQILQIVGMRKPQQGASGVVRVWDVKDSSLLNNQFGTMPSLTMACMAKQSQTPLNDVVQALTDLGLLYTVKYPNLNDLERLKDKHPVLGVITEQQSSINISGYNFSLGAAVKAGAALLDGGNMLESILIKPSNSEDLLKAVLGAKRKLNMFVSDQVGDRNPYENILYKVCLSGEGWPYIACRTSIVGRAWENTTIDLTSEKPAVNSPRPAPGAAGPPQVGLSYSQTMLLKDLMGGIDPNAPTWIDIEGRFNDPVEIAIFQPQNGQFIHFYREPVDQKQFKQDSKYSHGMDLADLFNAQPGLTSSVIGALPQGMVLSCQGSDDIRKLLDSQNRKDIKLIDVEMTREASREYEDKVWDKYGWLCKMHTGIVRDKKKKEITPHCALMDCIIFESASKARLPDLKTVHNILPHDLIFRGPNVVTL
T1 sequence (P78324 whole entry, looked up, the tested form may be a part): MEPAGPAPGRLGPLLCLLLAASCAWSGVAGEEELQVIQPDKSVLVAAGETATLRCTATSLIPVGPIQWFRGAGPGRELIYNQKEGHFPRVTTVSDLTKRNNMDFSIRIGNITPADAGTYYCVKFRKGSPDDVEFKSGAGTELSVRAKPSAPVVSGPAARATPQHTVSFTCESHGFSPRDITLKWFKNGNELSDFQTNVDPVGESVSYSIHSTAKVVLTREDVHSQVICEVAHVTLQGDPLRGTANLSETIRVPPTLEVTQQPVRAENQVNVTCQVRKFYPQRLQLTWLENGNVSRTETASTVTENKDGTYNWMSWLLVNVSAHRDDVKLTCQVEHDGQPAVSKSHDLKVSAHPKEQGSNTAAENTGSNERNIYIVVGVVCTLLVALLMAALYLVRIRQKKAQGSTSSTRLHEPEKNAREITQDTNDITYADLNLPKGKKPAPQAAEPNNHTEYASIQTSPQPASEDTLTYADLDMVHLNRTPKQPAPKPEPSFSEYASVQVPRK
T1 sequence (Q08722 whole entry, looked up, the tested form may be a part): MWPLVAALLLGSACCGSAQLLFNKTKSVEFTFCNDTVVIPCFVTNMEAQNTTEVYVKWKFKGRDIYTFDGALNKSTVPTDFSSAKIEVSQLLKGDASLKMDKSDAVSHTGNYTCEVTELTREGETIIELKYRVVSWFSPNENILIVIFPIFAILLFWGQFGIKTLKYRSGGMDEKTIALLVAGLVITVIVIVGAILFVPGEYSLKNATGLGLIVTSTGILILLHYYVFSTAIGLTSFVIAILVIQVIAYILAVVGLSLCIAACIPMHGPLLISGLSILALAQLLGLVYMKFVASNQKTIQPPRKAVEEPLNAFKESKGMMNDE
Sequence of Atrial natriuretic peptide receptor 2 (Homo sapiens) (P20594 whole entry, looked up): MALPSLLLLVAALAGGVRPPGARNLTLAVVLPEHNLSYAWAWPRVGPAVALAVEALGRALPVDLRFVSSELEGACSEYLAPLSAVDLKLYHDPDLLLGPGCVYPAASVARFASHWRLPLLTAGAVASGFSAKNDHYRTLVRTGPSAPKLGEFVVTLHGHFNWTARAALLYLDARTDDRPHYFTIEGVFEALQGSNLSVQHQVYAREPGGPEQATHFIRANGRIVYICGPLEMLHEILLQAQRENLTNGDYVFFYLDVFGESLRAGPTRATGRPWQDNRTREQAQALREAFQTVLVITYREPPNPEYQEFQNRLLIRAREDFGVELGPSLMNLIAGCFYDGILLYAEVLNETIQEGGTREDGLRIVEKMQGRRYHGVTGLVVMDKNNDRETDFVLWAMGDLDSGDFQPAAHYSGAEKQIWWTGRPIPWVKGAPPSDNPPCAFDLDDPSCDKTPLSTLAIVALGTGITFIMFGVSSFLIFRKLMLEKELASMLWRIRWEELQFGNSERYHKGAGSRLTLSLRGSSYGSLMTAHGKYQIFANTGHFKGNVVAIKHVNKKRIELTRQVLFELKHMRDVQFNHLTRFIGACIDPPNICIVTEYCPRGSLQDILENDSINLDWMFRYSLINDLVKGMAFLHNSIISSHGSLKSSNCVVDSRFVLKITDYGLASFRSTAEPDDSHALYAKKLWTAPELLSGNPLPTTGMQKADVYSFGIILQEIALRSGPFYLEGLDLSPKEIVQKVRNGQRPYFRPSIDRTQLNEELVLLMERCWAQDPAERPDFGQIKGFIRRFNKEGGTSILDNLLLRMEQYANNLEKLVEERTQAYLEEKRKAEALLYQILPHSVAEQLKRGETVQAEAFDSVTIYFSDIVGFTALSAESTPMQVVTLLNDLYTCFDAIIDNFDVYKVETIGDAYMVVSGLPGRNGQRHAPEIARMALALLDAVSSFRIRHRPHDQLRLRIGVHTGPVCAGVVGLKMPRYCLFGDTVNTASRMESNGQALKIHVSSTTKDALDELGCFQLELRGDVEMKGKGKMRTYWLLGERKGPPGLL
Sequence of Parathyroid hormone/parathyroid hormone-related peptide receptor (Homo sapiens) (Q03431 whole entry, looked up): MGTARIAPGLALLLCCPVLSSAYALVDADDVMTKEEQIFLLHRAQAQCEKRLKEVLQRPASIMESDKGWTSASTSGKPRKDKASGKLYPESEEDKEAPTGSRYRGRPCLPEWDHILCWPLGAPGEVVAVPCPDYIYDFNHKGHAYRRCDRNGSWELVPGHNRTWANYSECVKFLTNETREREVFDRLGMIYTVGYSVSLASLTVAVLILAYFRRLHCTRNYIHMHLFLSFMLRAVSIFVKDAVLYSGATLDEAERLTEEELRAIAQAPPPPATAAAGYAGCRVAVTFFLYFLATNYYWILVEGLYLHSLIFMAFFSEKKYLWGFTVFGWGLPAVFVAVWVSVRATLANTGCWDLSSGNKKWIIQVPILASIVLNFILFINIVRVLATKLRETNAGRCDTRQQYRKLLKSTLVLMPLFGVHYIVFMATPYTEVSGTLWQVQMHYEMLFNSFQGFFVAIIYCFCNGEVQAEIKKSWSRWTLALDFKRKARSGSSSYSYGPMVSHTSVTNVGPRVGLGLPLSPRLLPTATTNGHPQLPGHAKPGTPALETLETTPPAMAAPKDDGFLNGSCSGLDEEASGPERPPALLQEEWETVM

Take `c1ccc2c(c1)OCC(C1=NCCN1)O2` (centres undefined): the Potency result in assay [1], in assay [2] and in assay [8] was “inactive” in each case. The result in assay [3], in [4], in [5] and in [6] was inactive. For the same compound, the Potency in assay [7] is 14.1 µM (active); in assay [9], 26.6 µM (active).
For the compound `CC[N+](CC)(CC)CC`, the Potency result in assay [1], in [10], in assay [7], in assay [11], in [12] and in assay [13] was “inactive” in each case. In addition, the Potency result in [8] and in assay [9] was “inactive” in each case.
As for `CCOP(=S)(OCC)Oc1cc(C)nc(C(C)C)n1`, the Potency entry in [1], in [10], in assay [7], in [11], in [12] and in assay [13] was “inactive” throughout. The Potency result in [8] and in [9] was “inactive” throughout.
Take `Oc1cc(Cl)ccc1Oc1ccc(Cl)cc1Cl`: the Potency result in [1] was “inactive and 31.6 µM (active)”. The Potency result in assay [10], in [7], in [11], in [12], in assay [13] and in assay [8] was “inactive” in each case.
For `c1ccc2c(c1)Nc1ccccc1S2`, the Potency result in assay [1], in [10], in assay [7], in assay [11], in assay [12] and in assay [13] was “inactive” each time. Further, in assay [8], the Potency result is “inactive”.
`N#CC(C#N)=Cc1ccc(O)c(O)c1`: the Potency result in assay [1], in assay [14], in assay [2], in assay [7], in assay [11] and in assay [12] was “inactive” throughout. Besides, the Potency entry in [13] and in assay [9] was “inactive” throughout. Moreover, the outcome in assay [3], in assay [5] and in assay [6] was inactive.
In the case of `NP(N)(=O)NC(=O)c1ccc(F)cc1`, the Potency entry in [1], in assay [10], in assay [7], in [11], in assay [12] and in assay [13] was “inactive” in each case. The Potency result in assay [8] was “inactive”.
Take `C[C@]12C/C(=C/O)C(=O)C[C@@H]1CC[C@@H]1[C@@H]2CC[C@@]2(C)[C@H]1CC[C@]2(C)O`: the Potency entry in assay [1], in assay [10], in assay [7], in assay [11], in assay [12] and in assay [13] was “inactive” throughout. In assay [8], the Potency result is “inactive”.
`C#CCN(C)[C@H](C)Cc1ccccc1`: the Potency entry in assay [1], in assay [10], in [7], in [11], in assay [12] and in assay [13] was “inactive” each time. The Potency entry in assay [8] was “inactive”.
On to `CCCC1CCCCN1` (centres undefined), for which the Potency entry in assay [1], in [10], in [7], in assay [11], in assay [12] and in assay [13] was “inactive” each time. The Potency result in assay [8] and in assay [9] was “inactive” in each case.
Consider `CCN(C(C)=O)c1cccc(-c2ccnc3c(C#N)cnn23)c1`, for which the Potency entry in [1], in assay [10], in assay [7], in [11], in assay [12] and in assay [13] was “inactive” each time. Further, the Potency result in [8] and in assay [9] was “inactive” each time.
As for `C=C(C)[C@H]1Cc2c(ccc3c2O[C@@H]2COc4cc(OC)c(OC)cc4[C@@H]2C3=O)O1`, the Potency in assay [1] was 13 nM (active) and 2.64 µM (active); in assay [14], 0.117 µM (active); in assay [2], 0.0826 µM (active); in [7] it was 1.09 µM (active); in assay [11], 2.17 µM (active) and 708 nM (active); in [12] it was 3.85 µM (active). The Potency is 1.67 µM (active) and 4.66 µM (active) in [8]; 168 nM (active) and 296 nM (active) in assay [9]. In addition, the result in [3], in assay [4] and in assay [6] was inactive.
Take `Oc1ccc(Cl)cc1Cc1ccccc1`: the Potency result in assay [1], in assay [10], in assay [7], in assay [11], in [12] and in assay [13] was “inactive” in each case. In addition, the Potency result in assay [8] was “inactive”.
For `CN1CCN(C(=O)O[C@H]2c3nccnc3C(=O)N2c2ccc(Cl)cn2)CC1`, the Potency entry in assay [1], in assay [10], in assay [7], in assay [11], in [12] and in assay [13] was “inactive” throughout. Further, the Potency result in [8] and in assay [9] was “inactive” throughout.
For `O=C(O)c1ccc2[nH]cc(CCCCN3CC=C(c4ccccc4)CC3)c2c1`, the Potency entry in [1], in [10], in assay [7], in assay [11], in assay [12] and in assay [13] was “inactive” throughout. In addition, the Potency entry in assay [8] was “inactive”.
For the compound `Fc1ccc(C(OCCN2CCN(CCCc3ccccc3)CC2)c2ccc(F)cc2)cc1`, the Potency in assay [1] is 10.5 µM (active); in [7], 34.3 µM (active); in [13], 30.6 µM (active); in assay [8] it was 13.1 µM (active); in assay [9], 23.5 µM (active). Moreover, in assay [2], the Potency entry was “inactive”. Besides, the result in assay [3], in assay [4], in assay [5] and in assay [6] was inactive.
For the compound `Oc1ccccc1-c1ccccc1`, the Potency entry in [1], in assay [10], in assay [7], in assay [11], in assay [12] and in [13] was “inactive” each time. In addition, the Potency result in [8] and in assay [9] was “inactive” in each case.
With `NCCc1cc(O)c(O)cc1O`, the Potency result in assay [1], in assay [10], in assay [7], in assay [11], in assay [12] and in assay [13] was “inactive” each time. In [8], the Potency result was “inactive”.
With `O=[N+]([O-])c1cc([As](=O)(O)O)ccc1O`, the Potency entry in assay [1], in [10], in assay [7], in assay [11], in assay [12] and in assay [13] was “inactive” throughout. For the same compound, the Potency entry in assay [8] and in [9] was “inactive” each time.
Regarding `CC(C)(C)NCC(O)c1cc(Cl)c(N)c(Cl)c1` (centres undefined), the Potency entry in assay [1], in [10], in assay [7], in assay [11], in assay [12] and in [13] was “inactive” throughout. The Potency result in assay [8] is “inactive”.
Consider `CN(C)CCc1ccc(O)cc1`, for which the Potency result in assay [1], in assay [7], in assay [11], in assay [12], in assay [13] and in assay [8] was “inactive” in each case.
Regarding `CC1NCCOC1c1ccccc1` (centres undefined), the Potency entry in assay [1], in assay [10], in assay [7], in [11], in [12] and in assay [13] was “inactive” in each case. Besides, the Potency entry in assay [8] and in [9] was “inactive” throughout.
In the case of `CCN(CC)CCOC(=O)C(O)(c1ccccc1)c1ccccc1`, the Potency entry in assay [1], in [10], in assay [7], in assay [11], in [12] and in assay [13] was “inactive” each time. In addition, the Potency result in assay [8] and in [9] was “inactive” throughout.
Regarding `Oc1cccc2cccnc12`, the Potency result in [1], in assay [7], in [11], in assay [12], in assay [13] and in assay [8] was “inactive” throughout. For the same compound, the Potency in [10] is 14.1 µM (active) and inactive.

The values are drawn from PubChem BioAssay (NCATS).
